The text below walks through data of PubChem BioAssay AID624295 (Southern Research Specialized Biocontainment Screening …, 2012).

Each structure is given as a SMILES string. Active and inactive are the calls of the source. How the calls were made is not given here.

This experiment in a line: viability of Vero 76 cells – cell-based, set 6, cytotoxicity control for VEEV inhibitor project (AID 624295). The conditions noted are these: Vero 76 cells viability, cytotoxicity counter-screen; series mostly up to 25 µM. Background: A counterscreen serves to expose hits that act by an unwanted route or on another target.
As for `CCN1CCN(Cc2nc3ccc([N+](=O)[O-])cc3c(=O)[nH]2)CC1`, the result was inactive.

With `NS(=O)(=O)c1ccc(-n2c(-c3ccccc3)nc3ccc(Br)cc3c2=O)cc1`, the molecule was called inactive.

Turning to `O=c1c2cc([N+](=O)[O-])ccc2nc(CN2CCNCC2)n1-c1ccccc1`, the molecule was called inactive.

Regarding `CN1CCN(Cc2nc3ccc([N+](=O)[O-])cc3c(=O)n2-c2ccccc2F)CC1`, the molecule was classed as inactive.

Take `CCN1CCN(Cc2nc3ccc(C(=O)N(C)C)cc3c(=O)n2-c2ccccc2)CC1`: the call was inactive.

On to `CCN1CCN(Cc2nc3cc([N+](=O)[O-])ccc3c(=O)n2-c2ccccc2)CC1`, for which the outcome was inactive.

For `CCN1CCN(Cc2nc3ccc([N+](=O)[O-])cc3c(=O)n2-c2cccc(F)c2)CC1`, the call was inactive.

Take `CCN1CCN(Cc2nc3ccc([N+](=O)[O-])cc3c(=O)n2C(C)C)CC1`: the molecule was classed as inactive.

As to `CCN1CCN(Cc2nc3cccc([N+](=O)[O-])c3c(=O)n2-c2ccccc2)CC1`, the call was inactive.

Consider `O=c1c2cc([N+](=O)[O-])ccc2nc(CN2CCCCC2)n1-c1ccccc1F`, for which the molecule was classed as inactive.

On to `CCN1CCN(Cc2nc3ccc(C(N)=O)cc3c(=O)n2-c2ccccc2)CC1`, for which the call was inactive.

Take `CCN1CCN(Cc2nc3ccc([N+](=O)[O-])cc3c(=O)n2-c2ccccc2)CC1`: the outcome was inactive.

In the case of `O=c1c2cc([N+](=O)[O-])ccc2nc(CN2CCNCC2)n1-c1ccccc1F`, the result was inactive.

With `CCN1CCN(Cc2nc3ccc(I)cc3c(=O)n2-c2ccccc2)CC1`, the molecule was classed as inactive.

For the molecule `CCN1CCN(Cc2nc3ccc([N+](=O)[O-])cc3c(=O)n2-c2ccc(F)cc2)CC1`, the outcome was inactive.
